Only a selection was taken, and hits are over-represented in it overall.
nsP2pro inh = inhibitors of chikungunya virus nsP2 protease; 1.1% of 31,000 active; Potency, µM (top dose mostly 24.9 µM), most hits filed as inhibitors; Q8JUX6; FRET peptide cleavage, nsP2pro, fluorescence 1 h; further: nearly all actives have a fitted effect of over 60% in size
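FRET cleavage of 2.5 uM peptide 2 by 150 nM CHIKV protease domain at pH 8.0 (Tris, Tween 20). Compounds at 7 concentrations (up to 25 uM) preincubated 15 min. Fluorescence read after 1 h at room temperature.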
CHIKV nsP2 cell = secondary cell-based test for CHIKV nsP2 protease inhibitors. Potency, µM (doses to about 51.1 µM), actives largely listed as inhibitors. cell-based CHIKV nsP2 protease reporter assay. 10% of 450 active. shares compounds with nsP2pro inh; further: nearly all actives have a fitted effect of over 70% in size
CHIKV NSP2 FL = inhibits full-length CHIKV NSP2 enzyme | shares compounds with nsP2pro inh | Full-length CHIKV NSP2 protease enzymatic counterscreen | Potency, µM (highest dose often 50.7 µM), hits mostly inhibitors | 39% of 410 active | AID 1964101; further: nearly all actives have a fitted effect of over 65% in size
Furin counterscr = human furin inhibition, counterscreen for nsP2pro inhibitors | shares compounds with nsP2pro inh | Recombinant human furin enzymatic counterscreen, fluorogenic substrate | Potency, µM (series often up to 50.6 µM), hits mostly inhibitors | 6% of 410 active | AID 1964102
NS23 peptide cs = selectivity test for CHIKV nsP2 protease inhibitors: endogenous NS2/3 peptide. AID 1964103. Potency, µM (series often up to 51 µM), actives largely listed as inhibitors. shares compounds with nsP2pro inh. 34% of 410 active. Purified CHIKV nsP2 protease, endogenous NS2/3 peptide cleavage; further: nearly all actives have a fitted effect of over 55% in size
Papain cs = papain protease inhibition, counterscreen for nsP2pro inhibitors; shares compounds with nsP2pro inh; purified papain protease activity, enzymatic inhibition; Potency, µM (top dose mostly 51 µM), usual class: inhibitors; 5% of 410 active; AID 1964104
nsP2pro confirm = confirmation of CHIKV nsP2 protease inhibitors. shares compounds with nsP2pro inh. CHIKV nsP2 protease enzymatic activity, qHTS. Potency, µM (doses to about 25.5 µM), usual class: inhibitors. 43% of 410 active; further: nearly all actives have a fitted effect of over 75% in size
HCV NS3 counter = selectivity counter-screen for CHIKV nsP2 protease inhibitors: HCV NS3/4A; Potency, µM (top dose mostly 50.9 µM), hits mostly inhibitors; HCV NS3/4A protease biochemical counterscreen; AID 1964106; shares compounds with nsP2pro inh; 20% of 410 active; further: nearly all actives have a fitted effect of over 55% in size
Each line names hits and unclear results; the compound was inactive in the other large screens (follow-up assays come after a bar, where shown); ! = not confirmed by another sample. The call rests on the fitted dose curve.

COC(=O)c1cccc(-n2c(CCC(=O)O)ccc2-c2cccs2)c1	nsP2pro inh 8.9µM | CHIKV nsP2 cell inactive
CC(=O)OC1(C)CC(O)C2(O)C=COC(OC3OC(CO)C(O)C(O)C3O)C12 (centres undefined)	none
CO[C@@H]1[C@H](C)OC(O[C@H]2CC(Oc3cc4cc5c(c(O)c4c(O)c3C)C(=O)[C@@H](OC3C[C@@H](OC4C[C@H](OC6C[C@](C)(O)[C@@H](OC(C)=O)[C@H](C)O6)[C@@H](O)[C@H](C)O4)[C@H](O)[C@@H](C)O3)[C@H]([C@@H](OC)C(=O)[C@@H](O)[C@H](C)O)C5)O[C@@H](C)[C@H]2OC(C)=O)C[C@@H]1O (some centres undefined)	none
CC1=C(O)C(=O)C=C2C1=CC=C1[C@@]2(C)CC[C@@]2(C)[C@@H]3C[C@](C)(C(=O)O)CC[C@]3(C)CC[C@]12C	nsP2pro inh 4.4µM! | CHIKV nsP2 cell inconclusive | CHIKV NSP2 FL 16µM | Furin counterscr inconclusive | NS23 peptide cs 4.6µM | Papain cs inconclusive | nsP2pro confirm 1.8µM | HCV NS3 counter 21µM
Cc1c(Cl)cccc1NC(=O)Cn1c(CCC(=O)O)ccc1-c1cccs1	none
CCOc1ccc(NC(=O)Cn2cc(C(=O)c3ccc(CC)cc3)c(=O)c3cc4c(cc32)OCO4)cc1	none
CC1CCCCN1S(=O)(=O)c1ccc(N2CCCC2=O)cc1 (centres undefined)	none
CC(=O)c1ccc(-n2c(CCC(=O)O)ccc2-c2cccs2)cc1	none
C[S+](=O)([O-])N1CC2(Cc3ccccc31)CN(C(=O)NC1CCCC1)C2	none
O=C(Cc1ccc(Cl)c(Cl)c1)Nc1ccc([S+](=O)([O-])Nc2ccccn2)cc1	none
C[C@]12C=CC(=O)C=C1CC[C@@H]1[C@@H]2[C@@H](O)C[C@@]2(C)[C@H]1CC[C@]2(O)C(=O)COC(=O)c1cccc(S(=O)(=O)O)c1	none
COc1ccc(OC)c(NC(=O)CN2C(=O)c3ccccc3Sc3ccc(C(=O)N4CCCC4)cc32)c1	none
O=C(Nc1ncc(Cc2ccc(C(F)(F)F)cc2)s1)c1ccco1	none
Cc1cccc(S(=O)(=O)Nc2cccn3nc(C4CCC4)nc23)c1	none
COc1cnc(-c2ccccc2C(C)C)nc1NCc1ccc(-c2cccnc2)cc1	none
Cc1c(C(=O)OCC2CCCCO2)[nH]c2c1C(=O)CC(c1ccco1)C2 (centres undefined)	nsP2pro inh 7.9µM | CHIKV nsP2 cell 15µM | CHIKV NSP2 FL inactive | Furin counterscr inconclusive | NS23 peptide cs inactive | Papain cs inactive | nsP2pro confirm inactive | HCV NS3 counter inactive
COC(=O)/C=C/C12COC(C)(C)C1C(O)C(OC(C)=O)C1(C)C2CCC2(C)C(c3ccoc3)OC(=O)C3OC321 (centres undefined)	nsP2pro inh inconclusive | CHIKV nsP2 cell inactive | CHIKV NSP2 FL inactive | Furin counterscr inactive | NS23 peptide cs inactive | Papain cs inactive | nsP2pro confirm inactive | HCV NS3 counter inactive
Cn1c(CN2CCCCC2)nc2cc(NC(=O)c3ccc(Cl)cc3)ccc21	none
CC(C)[C@@H]1C(=O)N(S(C)(=O)=O)[C@@H]2CCN(C(=O)/C=C/CN3CCCCC3)[C@H]21	none
CC1=C2C(=O)C=C(CO[C@@H]3O[C@H](CO)[C@@H](O)[C@H](O)[C@H]3O)[C@@H]2[C@H]2OC(=O)[C@H](C)[C@@H]2[C@@H](O)C1	none
CC[C@@H](C)[C@H](N)C(=O)N1Cc2ccccc2C1	none
Cc1ccc(NS(=O)(=O)c2ccc3c(c2)CCC(=O)N3C)cc1Cl	none
CC(=O)N1CCN(C(=O)c2cn3cc(-c4ccc(F)cc4)sc3n2)CC1	none
N#Cc1ccc(CSc2nc3ncc(Br)cc3[nH]2)cc1	none
Cc1cc(C)nc(NC(=S)N2CCN(c3ccc(F)cc3F)CC2)c1	none
COc1cc(/C=C/C(=O)OC2CC(OC(C)=O)C(OC(C)=O)C3C2CCC2C(=O)OC(c4ccoc4)CC23C)ccc1O[C@@H]1O[C@H](CO)[C@@H](O)[C@H](O)[C@H]1O (some centres undefined)	none
CCN1C[C@@]2(COC)C3[C@@H](OC)C4[C@@H]1[C@@]3(C1C[C@]3(O)[C@H](OC(=O)c5ccccc5)C1[C@]4(OC(C)=O)[C@@H](O)[C@@H]3OC)[C@@H](OC)C[C@H]2O (some centres undefined)	none
O=C(O)CCc1ccc(-c2cccs2)n1CC(=O)Nc1ccccc1C(F)(F)F	none | CHIKV nsP2 cell inactive | CHIKV NSP2 FL inactive | Furin counterscr inactive | NS23 peptide cs inactive | Papain cs inactive | nsP2pro confirm inconclusive | HCV NS3 counter inactive
CC(=O)c1c(C)cccc1O[C@@H]1O[C@H](CO)[C@@H](O)[C@H](O)[C@H]1O	none
OC[C@H]1O[C@@H](c2ccc(F)c(Cc3cc4ccccc4s3)c2)[C@H](O)[C@@H](O)[C@@H]1O	none
C[C@@]1(C(=O)O)CC[C@]2(C)CC[C@]3(C)C4=CC(=O)c5cc(O)c(O)cc5[C@]4(C)CC[C@@]3(C)[C@@H]2C1	none
NCCC(=O)N1CCC2(CC1)CN(C(=O)c1ccc(Cl)cc1)CCO2	nsP2pro inh 7.9µM | CHIKV nsP2 cell inactive | CHIKV NSP2 FL 12µM | Furin counterscr inactive | NS23 peptide cs 18µM | Papain cs inactive | nsP2pro confirm 9µM | HCV NS3 counter 2.9µM
CCCCCC(O)/C=C/[C@@H]1C(CCCCCCC(=O)O)C(=O)C[C@@H]1O (some centres undefined)	none
O=[N+]([O-])c1ccc(O/N=[N+](\[O-])N2CCN(c3ncccn3)CC2)c([N+](=O)[O-])c1	none
CCOC(=O)C1CCN(C(=O)C(C)(C)NC(=O)Nc2ccc(Oc3ccccc3)cc2)CC1	none
C=C1C(=O)O[C@H]2C3=C(C)CCC[C@]3(C)C(=O)C[C@@H]12	nsP2pro inh inconclusive | CHIKV nsP2 cell inconclusive | CHIKV NSP2 FL inconclusive | Furin counterscr inactive | NS23 peptide cs inconclusive | Papain cs inconclusive | nsP2pro confirm inconclusive | HCV NS3 counter inactive
CC(=O)c1c(OCCN2CCCCC2)c(OCCC(C)c2ccc(F)cc2)c2oc(C)nc2c1C (centres undefined)	none
NCCOCCOCCNC(=O)Cc1ccc(Nc2nc(NCc3ccc(F)cc3)nc(NCC3CCCCC3)n2)cc1	none
Cc1cc(O)c2c(c1)C(=O)c1cccc(O)c1C2=O	nsP2pro inh inconclusive | CHIKV nsP2 cell inactive | CHIKV NSP2 FL inconclusive | Furin counterscr inactive | NS23 peptide cs inactive | Papain cs inactive | nsP2pro confirm inconclusive | HCV NS3 counter inactive
CCc1cc(C(N)=O)ccc1-n1nc(C(C)C)c2c(-n3cnc(-c4cnn(C)c4)c3)ccnc21	none
O=C(CN1C(=O)N/C(=C\c2cccn2-c2cccc(C(=O)O)c2)C1=O)Nc1cccc(Cl)c1	none
O=C(Nc1cccc(C(F)(F)F)c1)c1cccs1	none
